The target of test [1] is Calcium and integrin-binding protein 1 (Homo sapiens) (UniProt Q99828). As to the kind of experiment: Primary qHTS for Identification of Calcium Integrin Binding Protein 1 (CIB1) Competitor (AID 1508620).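 Also: GST tagged CIB1 binding a fluorescein labelled alphaIIb integrin peptide tracer; top concentration of the series differs between compounds.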 The essentials:
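Fluorescence polarization competition: CIB1-GST (1 uM final) preincubated with compound 15 min at room temperature, then FITC-labeled alphaIIb peptide (100 nM final) added for another 15 min. Polarization read at Ex 480/Em 540.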

Test [2] is described as follows: Primary qHTS for small molecule stabilizers of the endoplasmic reticulum resident proteome: Secreted ER Calcium Modulated Protein (SERCaMP) assay (AID 1508630). The essentials:
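The SH-SY5Y reporter protocol was run at 3 concentrations up to 38.3 uM (primary) or 11 concentrations (follow-up): 16 h compound, 100 nM thapsigargin for 4 h, then extracellular luciferase luminescence.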

The nature of test [3]: Primary qHTS for inhibitors of nuclear receptor binding SET domain protein 2 (NSD2) in an isogenic RCH-ACV NSD2 p.E1099K mutant (9B) (AID 1645876). Also: nearly all actives have a fitted effect of over 70% in size. Also: potency is read from the fitted curve at half-maximal effect.
Test [4] is described as follows: Primary qHTS for inhibitors of nuclear receptor binding SET domain protein 2 (NSD2) in an RCH-ACV wild type WT cells (2C) (AID 1645877). Also: nearly all actives have a fitted effect of over 70% in size. Also: potency is read from the fitted curve at half-maximal effect.
Test [5] addresses Cytochrome P450 2D6 (Homo sapiens) (UniProt P10635). As to the kind of experiment: Cytochrome P450 family 2 subfamily D member 6 (CYP2D6) small molecule antagonists: luciferase biochemical (cell-free) qHTS assay (AID 1645840; active = well fitted curve in the direction sought with a large enough effect in the repeat runs; an effect the other way counts as inactive or inconclusive; also: nearly all actives have a fitted effect of over 55% in size; also: potency is read from the fitted curve at half-maximal effect). The essentials: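 P450-Glo CYP2D6 system: proluciferin substrate converted by enzyme to luciferin, read by luminescence proportional to activity. Enzyme-substrate mix with compound 10 min at room temperature, then NADPH regeneration 1 h before detection reagent.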

Test [6] deals with Cytochrome P450 2C9 (Homo sapiens) (UniProt P11712). Briefly: Cytochrome P450 family 2 subfamily C member 9 (CYP2C9) small molecule antagonists: luciferase biochemical (cell-free) qHTS assay (AID 1645842; active = well fitted curve in the direction sought with a large enough effect in the repeat runs; an effect the other way counts as inactive or inconclusive; also: nearly all actives have a fitted effect of over 55% in size; also: potency is read from the fitted curve at half-maximal effect). The essentials:
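P450-Glo CYP2C9 system: proluciferin substrate with enzyme in mix containing 0.4% BSA, 10 min at room temperature, then NADPH regeneration solution added and incubated 1 h at 37C. Detection reagent stopped reaction; luminescence read after 20 min as RLU.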

Test [7] addresses N-terminal Xaa-Pro-Lys N-methyltransferase 1 (Homo sapiens) (UniProt Q9BV86). As to the kind of experiment: Confirmatory qHTS for Inhibitors of N-terminal methyltransferase 1 (NTMT1): MTaseGlo Assay (AID 1645874).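 Also: luminescence from SAH made as NTMT1 methylates SPKRIA peptide using SAM; series mostly up to about 100 µM; nearly all actives have a fitted effect of over 65% in size.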 The essentials:
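MTase-Glo luminescence measured SAH formed by 125 nM NTMT1 from 100 uM SAM and 1 uM SPKRIA peptide over 30 min at room temperature, following 15 min compound preincubation. Percent inhibition against no-enzyme and DMSO controls gave 4-parameter Hill fits.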

The values that follow come from PubChem BioAssay (NCATS).

Several values for one entry are separate records, joined by “and”; a condition that tells them apart may be missing. Equal entries are not always repeated. Results filed as inconclusive are left out. Activity calls are given as the source filed them. Unless noted, calls follow the shape of the dose curve; as a rule, active = well fitted curve in the direction sought with a large enough effect; inconclusive = small, poorly fitted or top-dose-only effect, or another doubt; inactive = no such curve, though single readings can be large; an effect the other way counts as inactive or inconclusive.

Chain of Cytochrome P450 2D6 (Homo sapiens) (P10635 whole entry, looked up): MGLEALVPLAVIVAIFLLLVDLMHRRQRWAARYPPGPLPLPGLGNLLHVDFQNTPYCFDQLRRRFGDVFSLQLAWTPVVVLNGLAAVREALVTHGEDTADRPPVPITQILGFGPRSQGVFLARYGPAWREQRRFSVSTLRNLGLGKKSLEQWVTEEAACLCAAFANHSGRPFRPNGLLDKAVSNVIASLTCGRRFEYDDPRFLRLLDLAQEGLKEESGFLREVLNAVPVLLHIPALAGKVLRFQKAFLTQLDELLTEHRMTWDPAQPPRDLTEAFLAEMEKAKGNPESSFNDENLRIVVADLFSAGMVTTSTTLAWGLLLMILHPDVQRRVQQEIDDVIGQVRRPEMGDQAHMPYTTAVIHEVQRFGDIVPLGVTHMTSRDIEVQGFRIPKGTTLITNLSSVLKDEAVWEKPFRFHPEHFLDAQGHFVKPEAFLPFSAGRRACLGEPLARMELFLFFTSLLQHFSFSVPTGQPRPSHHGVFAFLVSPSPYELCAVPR
Chain of Calcium and integrin-binding protein 1 (Homo sapiens) (Q99828 whole entry, looked up): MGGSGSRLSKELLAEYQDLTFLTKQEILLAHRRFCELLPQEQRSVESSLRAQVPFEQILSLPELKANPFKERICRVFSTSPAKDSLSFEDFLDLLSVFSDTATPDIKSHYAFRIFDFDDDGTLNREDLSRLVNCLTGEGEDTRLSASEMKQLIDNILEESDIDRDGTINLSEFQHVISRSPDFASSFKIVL
Chain of Cytochrome P450 2C9 (Homo sapiens) (P11712 whole entry, looked up): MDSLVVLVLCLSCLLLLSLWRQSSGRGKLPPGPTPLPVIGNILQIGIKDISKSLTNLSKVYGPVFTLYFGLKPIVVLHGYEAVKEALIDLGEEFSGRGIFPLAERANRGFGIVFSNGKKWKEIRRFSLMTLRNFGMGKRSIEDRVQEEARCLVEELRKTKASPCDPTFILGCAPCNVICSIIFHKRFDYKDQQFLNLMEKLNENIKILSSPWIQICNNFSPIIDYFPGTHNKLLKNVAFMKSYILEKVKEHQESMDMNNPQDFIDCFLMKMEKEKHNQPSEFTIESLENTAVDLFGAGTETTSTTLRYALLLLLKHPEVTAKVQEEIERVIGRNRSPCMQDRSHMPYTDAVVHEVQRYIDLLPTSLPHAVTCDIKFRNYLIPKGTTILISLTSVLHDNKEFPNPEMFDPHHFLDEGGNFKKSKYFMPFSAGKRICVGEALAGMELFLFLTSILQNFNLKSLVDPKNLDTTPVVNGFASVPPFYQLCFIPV
Chain of N-terminal Xaa-Pro-Lys N-methyltransferase 1 (Homo sapiens) (Q9BV86 whole entry, looked up): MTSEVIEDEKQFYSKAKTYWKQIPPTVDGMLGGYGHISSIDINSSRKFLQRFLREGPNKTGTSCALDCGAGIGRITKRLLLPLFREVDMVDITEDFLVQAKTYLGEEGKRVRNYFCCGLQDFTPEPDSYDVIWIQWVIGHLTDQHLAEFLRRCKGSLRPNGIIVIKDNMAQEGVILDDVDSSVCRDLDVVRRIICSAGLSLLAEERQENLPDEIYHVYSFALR

Take `C[C@@]1(C(=O)Nc2ccc(F)nc2)CCCN1c1nc(Nc2cc(C3CC3)[nH]n2)c2cccn2n1`: the Potency entry in test [1] and in test [2] was “inactive” in each case. The figures for the Potency in test [3] and in test [4] were 2.95 µM (active) and 2.63 µM (active), respectively.
Consider `CCCCOCCOc1nc(-c2ccc(C(=O)O)c(F)c2)sc1C`, for which the Potency entry in test [1], in test [2], in test [3] and in test [4] was “inactive” each time.
Regarding `OC1CCC(Nc2ncc3nc(Nc4c(F)cc(F)cc4F)n([C@@H]4CCOC4)c3n2)CC1` (stereo partly specified), the Potency entry in test [1], in test [2], in test [3] and in test [4] was “inactive” throughout.
As to `Cc1ccc(C(=O)N(CCCN)[C@@H](c2nc3cc(Cl)ccc3c(=O)n2Cc2ccccc2)C(C)C)cc1`, the Potency entry in test [1] and in test [2] was “inactive” throughout. The Potency in test [3] and in test [4] was 0.0132 µM (active) each time.
Regarding `CCN(CC)CCCCNc1nc2cc(Cl)c(Cl)cc2nc1-c1ccc(-c2cccs2)s1`, the Potency entry in test [1] and in test [2] was “inactive” in each case. Further, the Potency in test [3] and in test [4] was 7.42 µM (active) each time.
Take `Cc1ccc(C(=O)N(CCCN)[C@@H](c2oc3cc(Cl)ccc3c(=O)c2Cc2ccccc2)C(C)C)cc1`: the Potency result in test [1] and in test [2] was “inactive” throughout. The Potency in test [3] was 0.0332 µM (active); in test [4] it was 0.0263 µM (active).
`COc1nccc(-c2c(-c3ccc(F)cc3)ncn2C2CCNCC2)n1`: the Potency entry in test [1] and in test [2] was “inactive” throughout. Besides, the Potency in test [4] was 18.6 µM (active).
As to `O=C(Nc1cccc(Cl)c1)Nc1ncc(CCNc2ncnc3ccsc23)s1`, the Potency result in test [1] and in test [2] was “inactive” in each case. For the same compound, the Potency in test [3] was 1.86 µM (active); in test [4], 0.0295 µM (active).
With `COc1cc(F)c(C(C)C)cc1-c1ccc(C(F)(F)F)cc1CN1C(=O)O[C@H](c2cc(C(F)(F)F)cc(C(F)(F)F)c2)[C@@H]1C`, the Potency result in test [1], in test [2] and in test [4] was “inactive” throughout.
Consider `O=C(NC[C@H](O)CO)c1ccncc1Nc1ccc(I)cc1F`, for which the Potency entry in test [1] and in test [2] was “inactive” in each case. The Potency in test [4] was 16.6 µM (active).
As for `Nc1ncnc2c1ncn2[C@@H]1O[C@H](CO)[C@@H](O)[C@@H]1O`, the Potency entry in test [1] and in test [2] was “inactive” throughout. The Potency in test [3] and in test [4] was 16.6 µM (active) in each case.
Regarding `Cc1cc(-c2ncc(CC(=O)Nc3ccc(-c4cnccn4)cn3)cc2C)ccn1`, the Potency result in test [1], in test [5], in test [6] and in test [7] was “inactive” throughout.
With `COc1cccc(OC)c1-c1cc(C(=O)NC2(C(=O)O)C3CC4CC(C3)CC2C4)nn1-c1ccnc2cc(Cl)ccc12` (stereo unspecified), the Potency result in test [1], in test [2] and in test [4] was “inactive” throughout.
Turning to `O=C(Nc1cccc(C(F)(F)F)c1)Nc1cc(S(=O)(=O)NC2CC2)ccc1-c1ccsc1`, the Potency entry in test [1] is “inactive”. Also, the Potency in test [5] was 5.35 µM (active); in test [6], 3.38 µM (active); in test [3] it was 23.5 µM (active); in test [4], 23 µM (active).
Take `Cc1nc(NC(=O)N2CCC[C@@H]2C(N)=O)sc1-c1csc(C(C)(C)C)n1`: the Potency entry in test [1] and in test [2] was “inactive” in each case. For the same compound, the Potency in test [3] and in test [4] was 7.31 µM (active) throughout.
On to `Nc1ccn([C@@H]2O[C@H](CO)[C@@H](O)[C@H]2O)c(=O)n1`, for which the Potency result in test [1], in test [2] and in test [4] was “inactive” in each case.
In the case of `Fc1ccc(CNc2ncnc3ccc(F)cc23)cc1`, the Potency entry in test [1] was “inactive”. The Potency is 16.9 µM (active) in test [5] and 8.49 µM (active) in test [6].
`Cc1ccc2c(=O)c3cccc(CC(=O)O)c3oc2c1C`: the Potency entry in test [1], in test [2], in test [3] and in test [4] was “inactive” each time.
For the compound `CSc1cccc(Nc2ncc3cc(-c4c(Cl)cccc4Cl)c(=O)n(C)c3n2)c1`, the Potency entry in test [1] and in test [5] was “inactive” in each case. In addition, the Potency in test [6] is 4.25 µM (active); in test [3], 2.06 µM (active); in test [4] it was 2.06 µM (active).
Take `CC(C)CNc1ccnc(NCc2csc(-c3ccccc3)n2)n1`: the Potency entry in test [1] was “inactive”. Moreover, the Potency in test [5] was 1.2 µM (active); in test [6], 10.7 µM (active); in test [3] it was 5.9 µM (active); in test [4], 8.33 µM (active).
Regarding `Cc1ccc(NC(=O)c2ccc(CN3CCN(C)CC3)cc2)cc1Nc1nc(-c2cccnc2)cs1`, the Potency result in test [1] and in test [2] was “inactive” each time. For the same compound, the Potency is 14.6 µM (active) and 14.8 µM (active) in test [3]; 18.4 µM (active) and 14.8 µM (active) in test [4].
With `CN1C(=O)C(Cc2c[nH]c3ccccc23)NC1=S` (stereo unspecified), the Potency entry in test [1], in test [2], in test [3] and in test [4] was “inactive” throughout.
With `CCNC(=O)c1noc(-c2cc(C(C)C)c(O)cc2O)c1-c1ccc(CN2CCOCC2)cc1`, the Potency entry in test [1] and in test [7] was “inactive” in each case. In addition, the Potency in test [5] is 1.34 µM (active); in test [6], 2.39 µM (active); in test [3], 18.3 nM (active) and 11.8 nM (active); in test [4] it was 18.3 nM (active) and 13.2 nM (active).
As to `COc1cc2nccc(Oc3ccc(NC(=O)Nc4ccc(F)cc4F)c(F)c3)c2cc1OC`, the Potency result in test [1] and in test [2] was “inactive” each time. In test [4], the Potency is 2.35 µM (active).
`CCCCc1ccc(NS(=O)(=O)c2ccc(C)c(C(=O)N3CCN(c4cccc(C)c4C)CC3)c2)cc1`: the Potency result in test [1], in test [2] and in test [4] was “inactive” each time.
Regarding `C=CC(=O)Nc1cccc(Sc2nc(Nc3ccc(N4CCN(C)CC4)cc3)ncc2Cl)c1`, the Potency result in test [1] and in test [2] was “inactive” throughout. Also, the Potency in test [3] was 2.9 µM (active) and 2.95 µM (active); in test [4], 2.3 µM (active) and 2.63 µM (active).
